# Data reported in the supplement of paper PMC8728848.
# This is one part of a sample in which the strongest signals are shown more often than they occur.
# B1: Epa13 (Candida glabrata) (protein)
# chain: MGSSHHHHHHSSGLVPRGSHMASDSSENGYAHGCSPSIRAKLKPGLSMEIYSYALRPTDDHCWDSAYLDPMFPRTGYLTHKLLGKAEGIIGPLNFLAKNPACIPAVSTLPLAFHFPKPFTITNFTMLLYGYLSPKKTGKYTFKLLADDLLLMNFGADNAFDCCSHDATKDNIGEYVAYSVWPGVNKNVTVYLESGIYYPLRLFFNNRDAIAQLDFAYYFNDSPIRQTDFSGMFFSIPDSVKCPANI
# How the values were obtained:
# Experiment in all cases: glycan array binding signal (z-score within array); higher = stronger binding
# Details in all cases: glycan notation: IUPAC condensed, linker removed
# [1] = molecular target: Fuc(a1-2)Gal(b1-3)GalNAc(b1-3)Gal
# Procedure, shortened: (§1)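 Glycan array data were curated from 3228 arrays in the Consortium for Functional Glycomics database and kept only where the protein sequence was available. Glycan names were converted to IUPAC-condensed notation, and columns mapping to the same glycan were averaged. The binding signal is a within-array Z-score, averaged across arrays of the same protein sequence at different concentrations or buffers and across linkers. Negative Z-scores can be read as non-binding.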
# [2] = molecular target: Fuc(a1-2)Gal(b1-3)[Fuc(a1-4)]GlcNAc(b1-3)[Fuc(a1-3)[Gal(b1-4)]GlcNAc(b1-6)]Gal(b1-4)Glc
# Procedure, shortened: as §1
# [3] = molecular target: Fuc(a1-2)Gal(b1-4)GlcNAc(b1-2)Man
# Procedure, shortened: as §1
# [4] = molecular target: Fuc(a1-2)Gal(b1-4)[Fuc(a1-3)]GlcNAc(b1-3)GalNAc
# Procedure, shortened: as §1
# [5] = molecular target: Fuc(a1-2)Gal(b1-4)[Fuc(a1-3)]GlcNAc(b1-3)[Neu5Ac(a2-6)Gal(b1-4)GlcNAc(b1-6)]Gal(b1-4)Glc
# Procedure, shortened: as §1
# [6] = molecular target: Fuc(a1-2)[Gal(a1-3)]Gal(b1-4)Glc
# Procedure, shortened: as §1
# [7] = molecular target: Fuc(a1-2)[Gal(a1-3)]Gal(b1-4)[Fuc(a1-3)]GlcNAc
# Procedure, shortened: as §1
# [8] = molecular target: Fuc(a1-2)[Gal(a1-4)]Gal(b1-4)GlcNAc
# Procedure, shortened: as §1
# [9] = molecular target: Fuc(a1-2)[GalNAc(a1-4)]Gal(b1-4)GlcNAc
# Procedure, shortened: as §1
# [10] = molecular target: Fuc(a1-3)[Gal(b1-4)]GlcNAc
# Procedure, shortened: as §1
# [11] = molecular target: Fuc(a1-3)[Gal(b1-4)]GlcNAc(b1-2)Man
# Procedure, shortened: as §1
# [12] = molecular target: Fuc(a1-3)[Gal(b1-4)]GlcNAc(b1-3)Gal(b1-4)[Fuc(a1-3)]GlcNAc(b1-3)Gal(b1-4)[Fuc(a1-3)]GlcNAc
# Procedure, shortened: as §1
# [13] = molecular target: Fuc(a1-3)[Gal3S(b1-4)]GlcNAc
# Procedure, shortened: as §1
# [14] = molecular target: Gal(a1-3)Gal(b1-3)GlcNAc(b1-6)GalNAc
# Procedure, shortened: as §1
# [15] = molecular target: Gal(a1-3)Gal(b1-4)GlcNAc(b1-2)Man
# Procedure, shortened: as §1
# [16] = molecular target: Gal(a1-3)Gal(b1-4)GlcNAc(b1-2)Man(a1-3)[Gal(a1-3)Gal(b1-4)GlcNAc(b1-2)Man(a1-6)]Man(b1-4)GlcNAc(b1-4)GlcNAc
# Procedure, shortened: as §1
# [17] = molecular target: Gal(a1-3)Gal(b1-4)GlcNAc(b1-3)GalNAc
# Procedure, shortened: as §1
# [18] = molecular target: Gal(a1-3)[Gal(a1-4)]Gal(b1-4)GlcNAc
# Procedure, shortened: as §1
# [19] = molecular target: Gal(a1-4)Gal(b1-3)GlcNAc(b1-2)Man(a1-3)[Gal(a1-4)Gal(b1-3)GlcNAc(b1-2)Man(a1-6)]Man(b1-4)GlcNAc(b1-4)GlcNAc
# Procedure, shortened: as §1
# [20] = molecular target: Gal(a1-4)Gal(b1-4)Glc
# Procedure, shortened: as §1
# [21] = molecular target: Gal(a1-4)Gal(b1-4)GlcNAc
# Procedure, shortened: as §1
# [22] = molecular target: Gal(a1-4)Gal(b1-4)GlcNAc(b1-2)Man(a1-3)[Gal(a1-4)Gal(b1-4)GlcNAc(b1-2)Man(a1-6)]Man(b1-4)GlcNAc(b1-4)GlcNAc
# Procedure, shortened: as §1
# [23] = molecular target: Gal(a1-4)GlcNAc
# Procedure, shortened: as §1
# [24] = molecular target: Gal(a1-6)Glc
# Procedure, shortened: as §1
# [25] = molecular target: Gal(b1-2)Gal
# Procedure, shortened: as §1
# [26] = molecular target: Gal(b1-3)GalNAc(a1-3)[Fuc(a1-2)]Gal(b1-4)GlcNAc
# Procedure, shortened: as §1
# [27] = molecular target: Gal(b1-3)GlcNAc(b1-3)Gal(b1-4)GlcNAc
# Procedure, shortened: as §1
# [28] = molecular target: Gal(b1-3)GlcNAc(b1-6)Gal(b1-4)GlcNAc
# Procedure, shortened: as §1
# [29] = molecular target: Gal(b1-3)GlcNAc(b1-6)[Gal(b1-3)]GalNAc
# Procedure, shortened: as §1
# [30] = molecular target: Gal(b1-4)Glc6S
# Procedure, shortened: as §1
# [31] = molecular target: Gal(b1-4)GlcNAc(a1-6)Gal(b1-4)GlcNAc
# Procedure, shortened: as §1
# [32] = molecular target: Gal(b1-4)GlcNAc(b1-2)[Gal(b1-4)GlcNAc(b1-6)]Man(a1-6)[GlcNAc(b1-4)][Gal(b1-4)GlcNAc(b1-2)[Gal(b1-4)GlcNAc(b1-4)]Man(a1-3)]Man(b1-4)GlcNAc(b1-4)[Fuc(a1-6)]GlcNAc
# Procedure, shortened: as §1
# [33] = molecular target: Gal(b1-4)GlcNAc(b1-3)Gal(b1-4)GlcNAc
# Procedure, shortened: as §1
# [34] = molecular target: Gal4S6S(b1-4)GlcNAc
# Procedure, shortened: as §1
# [35] = molecular target: Gal6S(b1-4)GlcNAc
# Procedure, shortened: as §1
# [36] = molecular target: Gal6S(b1-4)GlcNAc6S
# Procedure, shortened: as §1
# [37] = molecular target: GalNAc(b1-3)Gal(a1-4)Gal(b1-4)GlcNAc
# Procedure, shortened: as §1
# [38] = molecular target: Glc(a1-4)Glc
# Procedure, shortened: as §1
# [39] = molecular target: GlcNAc(a1-4)Gal(b1-4)GlcNAc(b1-3)Gal(b1-4)GlcNAc
# Procedure, shortened: as §1
# [40] = molecular target: GlcNAc(a1-4)Gal(b1-4)GlcNAc(b1-3)Gal(b1-4)[Fuc(a1-3)]GlcNAc(b1-3)Gal(b1-4)[Fuc(a1-3)]GlcNAc
# Procedure, shortened: as §1
# [41] = molecular target: GlcNAc(b1-2)Man(a1-3)[GlcNAc(b1-4)][GlcNAc(b1-2)Man(a1-6)]Man(b1-4)GlcNAc(b1-4)[Fuc(a1-6)]GlcNAc
# Procedure, shortened: as §1
# [42] = molecular target: GlcNAc(b1-2)[GlcNAc(b1-4)]Man(a1-3)[GlcNAc(b1-2)Man(a1-6)]Man(b1-4)GlcNAc(b1-4)GlcNAc
# Procedure, shortened: as §1
# [43] = molecular target: GlcNAc(b1-2)[GlcNAc(b1-4)]Man(a1-3)[GlcNAc(b1-4)][GlcNAc(b1-2)Man(a1-6)]Man(b1-4)GlcNAc(b1-4)GlcNAc
# Procedure, shortened: as §1
# [44] = molecular target: GlcNAc(b1-3)Gal
# Procedure, shortened: as §1
# [45] = molecular target: GlcNAc(b1-3)Gal(b1-4)GlcNAc(b1-2)[GlcNAc(b1-3)Gal(b1-4)GlcNAc(b1-6)]Man(a1-6)[GlcNAc(b1-3)Gal(b1-4)GlcNAc(b1-2)Man(a1-3)]Man(b1-4)GlcNAc(b1-4)GlcNAc
# Procedure, shortened: as §1
# [46] = molecular target: Neu5Ac(a2-3)Gal(b1-4)GlcNAc(b1-2)Man(a1-3)[Neu5Ac(a2-6)Gal(b1-4)GlcNAc(b1-2)Man(a1-6)]Man(b1-4)GlcNAc(b1-4)GlcNAc
# Procedure, shortened: as §1
# [47] = molecular target: Neu5Ac(a2-3)Gal6S(b1-4)[Fuc(a1-3)]GlcNAc
# Procedure, shortened: as §1
# [48] = molecular target: Neu5Ac(a2-6)Gal(b1-4)GlcNAc(b1-2)Man(a1-3)[GlcNAc(b1-2)Man(a1-6)]Man(b1-4)GlcNAc(b1-4)GlcNAc
# Procedure, shortened: as §1
# [49] = molecular target: Neu5Ac(a2-6)Gal(b1-4)GlcNAc(b1-3)Gal(b1-4)GlcNAc
# Procedure, shortened: as §1
# [50] = molecular target: Neu5Ac(a2-6)Gal(b1-4)GlcNAc(b1-3)Gal(b1-4)GlcNAc(b1-3)GalNAc
# Procedure, shortened: as §1
# [51] = molecular target: Neu5Ac(a2-6)Gal(b1-4)GlcNAc(b1-6)[Gal(b1-3)]GalNAc
# Procedure, shortened: as §1
# [52] = molecular target: Neu5Ac(a2-8)Neu5Ac(a2-3)Gal(b1-4)GlcNAc
# Procedure, shortened: as §1
# [53] = molecular target: Neu5Ac(b2-6)GalNAc
# Procedure, shortened: as §1
binder,measurement,setting,value
B1,glycan array binding signal (z-score),[1],0.112
same,glycan array binding signal (z-score),[2],-0.604
same,glycan array binding signal (z-score),[3],0.385
same,glycan array binding signal (z-score),[4],2.14
same,glycan array binding signal (z-score),[5],-0.526
same,glycan array binding signal (z-score),[6],-0.047
same,glycan array binding signal (z-score),[7],0.02
same,glycan array binding signal (z-score),[8],9.27
same,glycan array binding signal (z-score),[9],-0.453
same,glycan array binding signal (z-score),[10],-0.454
same,glycan array binding signal (z-score),[11],-0.124
same,glycan array binding signal (z-score),[12],-0.429
same,glycan array binding signal (z-score),[13],-0.351
same,glycan array binding signal (z-score),[14],1.13
same,glycan array binding signal (z-score),[15],0.125
same,glycan array binding signal (z-score),[16],4.93
same,glycan array binding signal (z-score),[17],0.561
same,glycan array binding signal (z-score),[18],1.47
same,glycan array binding signal (z-score),[19],4.04
same,glycan array binding signal (z-score),[20],3.52
same,glycan array binding signal (z-score),[21],4.15
same,glycan array binding signal (z-score),[22],5.18
same,glycan array binding signal (z-score),[23],7.08
same,glycan array binding signal (z-score),[24],13.2
same,glycan array binding signal (z-score),[25],4.04
same,glycan array binding signal (z-score),[26],-0.314
same,glycan array binding signal (z-score),[27],-0.418
same,glycan array binding signal (z-score),[28],-0.113
same,glycan array binding signal (z-score),[29],-0.014
same,glycan array binding signal (z-score),[30],0.255
same,glycan array binding signal (z-score),[31],0.075
same,glycan array binding signal (z-score),[32],-0.476
same,glycan array binding signal (z-score),[33],-0.291
same,glycan array binding signal (z-score),[34],-0.32
same,glycan array binding signal (z-score),[35],0.111
same,glycan array binding signal (z-score),[36],2.69
same,glycan array binding signal (z-score),[37],-0.05
same,glycan array binding signal (z-score),[38],-0.521
same,glycan array binding signal (z-score),[39],0.04
same,glycan array binding signal (z-score),[40],-0.218
same,glycan array binding signal (z-score),[41],0.145
same,glycan array binding signal (z-score),[42],-0.393
same,glycan array binding signal (z-score),[43],-0.299
same,glycan array binding signal (z-score),[44],-0.445
same,glycan array binding signal (z-score),[45],0.485
same,glycan array binding signal (z-score),[46],-0.354
same,glycan array binding signal (z-score),[47],-0.54
same,glycan array binding signal (z-score),[48],-0.413
same,glycan array binding signal (z-score),[49],-0.07
same,glycan array binding signal (z-score),[50],-0.142
same,glycan array binding signal (z-score),[51],-0.381
same,glycan array binding signal (z-score),[52],-0.449
same,glycan array binding signal (z-score),[53],-0.624
